High-throughput results: PubChem, several laboratories
ANO1 block: mouse TMEM16A channel inhibition, primary screen; AID 588511; HEK293 TMEM16A/YFP iodide influx fluorescence, ionomycin; normalized B-score (activity score, 25-100; higher = stronger inhibition) at 10 µM; 310,000 tested, 1.2% active; Q8BHY3;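 active means ratio plate-corrected score three or more library SD toward inhibition, starting fluorescence score within five deviations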;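 further: score derived from kinetic fluorescence span divided by baseline fluorescence per well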
ANO1 activ: activates or potentiates the mouse TMEM16A chloride channel; Q8BHY3; HEK293 TMEM16A/YFP-H148Q/I152L, iodide quench fluorescence; stronger effect = lower value; B-score at 10 µM; 340,000 tested, 0.3% active;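 active means fluorescence-ratio B-score plate-corrected deviation score at least 3 library SD below zero, with starting fluorescence score within 5 deviations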;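 further: channel opened by trigger with iodide after compound preincubation; score built on the fluorescence ratio of max minus min over baseline; more negative score means more quench and so TMEM16A activation or potentiation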
CHT allo act: human CHT allosteric activation; Q9GZV3; B-score at 10 µM; CHT-expressing cells, membrane potential dye, choline EC20; stronger effect = higher value; LV-AA mutant CHT in HEK293 cells; 310,000 tested, 0.49% active; AID 488977;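 active means initial fluorescence not abnormally high and integrated response B-score, plate-corrected, over 3 SD above library mean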
Target sequence (Q9GZV3 whole entry, looked up): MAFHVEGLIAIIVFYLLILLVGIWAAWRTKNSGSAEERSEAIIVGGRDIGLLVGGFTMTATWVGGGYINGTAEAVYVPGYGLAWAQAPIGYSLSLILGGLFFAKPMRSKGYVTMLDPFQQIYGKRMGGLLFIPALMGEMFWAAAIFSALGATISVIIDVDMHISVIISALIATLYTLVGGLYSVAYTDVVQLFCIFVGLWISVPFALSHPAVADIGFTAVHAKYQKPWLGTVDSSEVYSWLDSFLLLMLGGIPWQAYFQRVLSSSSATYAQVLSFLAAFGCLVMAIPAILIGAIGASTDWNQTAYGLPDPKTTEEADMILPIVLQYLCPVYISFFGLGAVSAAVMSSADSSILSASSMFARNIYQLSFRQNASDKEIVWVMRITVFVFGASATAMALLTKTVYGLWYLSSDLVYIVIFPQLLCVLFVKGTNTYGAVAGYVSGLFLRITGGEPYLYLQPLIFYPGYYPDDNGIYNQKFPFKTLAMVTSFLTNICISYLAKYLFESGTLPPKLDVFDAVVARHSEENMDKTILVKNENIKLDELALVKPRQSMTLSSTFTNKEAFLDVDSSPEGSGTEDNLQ
CHT inh: human CHT choline transport inhibition. Q9GZV3. CHT-expressing cells, membrane potential dye, choline response; stronger effect = lower value. B-score at 10 µM. 310,000 tested, 0.86% active;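 active means B-score over 3 SD under the library average, and starting fluorescence ratio not unusually high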;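 further: choline stimulus applied at its EC90 after an EC20 pre-addition; B-score computed on integrated fluorescence ratio after choline addition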
Kir21 inh: blocks the mouse Kir2.1 inward-rectifier potassium channel | P35561 | HEK293-Kir2.1, FluxOR thallium flux fluorescence; stronger effect = lower value | B-score at 10 µM | 310,000 tested, 0.85% active | AID 1672;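 active means fluorescence ratio B-score at or below minus 3 SD of library scores, with starting-brightness B-score within 2 SD, cut at about -4.2 in these data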;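 further: channel flux triggered by added potassium and thallium sulfate stimulus; B-score of peak minus minimum fluorescence over baseline after thallium stimulus; more negative B-score means stronger Kir2.1 block with less thallium influx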
Rce1 inhib: blocks yeast Ras-converting enzyme; AID 2563; Q03530; 290,000 tested, 0.27% active; calls only; yeast membranes, quenched prenylated peptide cleavage fluorescence;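 active means fall in fluorescence gain of 50% or more versus controls, with final raw signal at or below 3038400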;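 further: plate controls were neutral control wells for no effect and wells lacking membranes for full effect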
TMEM16A reconf: reconfirmed blocker of mouse TMEM16A calcium-activated chloride channel. shares compounds with ANO1 block. inhibition, % at 10 µM. 2,300 tested, 39% active. HEK293 TMEM16A/YFP-H148Q, iodide quench fluorescence; ionomycin added to raise cell calcium;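 active means mean duplicate percent inhibition, scaled so buffer wells are 0 and the reference blocker 100, over three buffer SD above buffer mean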
TMEM16A Ca cntr: calcium mobilization counter-screen hit for TMEM16A inhibitor series; shares compounds with ANO1 block; TMEM16A/YFP HEK293, Fluo4 calcium mobilization; calcium response (% of ionomycin), % at 10 µM; 2,300 tested, 2% active;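 active means duplicate-averaged calcium signal over 20% of the ionomycin maximum, relative to buffer baseline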;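 further: each well's signal is peak minus trough fluorescence divided by its pre-addition baseline; 0% = buffer wells and 100% = ionomycin wells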
Parental YFP cnt: counter-screen for TMEM16A inhibitors: effect in parental YFP-HEK293 cells; shares compounds with ANO1 block; 2,300 tested, under 10 active; YFP ratio F(max-min)/F0 at 10 µM; iodide YFP quench, ionomycin;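 active means yellow fluorescent protein signal ratio exceeding the buffer control mean by over 5 SD of those controls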;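 further: ratio is mean of duplicate wells from kinetic YFP trace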
ClC-1 rat inh: selectivity of TMEM16A inhibitors: inhibition of rat ClC-1 chloride channel | ratio percent, % at 10 µM | CHO ClC-1-YFP, iodide influx fluorescence quench; iodide control reads 0, buffer control 100 | 2,300 tested, under 10 active | shares compounds with ANO1 block;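 active means duplicate-mean ratio percent above the mean of iodide-only control wells, which defines zero, plus 5 of their SD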;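 further: higher percent means stronger block of ClC-1 iodide influx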
* marks the source's active call; other numbers are inactive results; i = inactive; · = not tested or not shown. Compounds with a hit are over-represented: about 3.2% of the library has one in this group of screens.

SMILES | ANO1 block | ANO1 activ | CHT allo act | CHT inh | Kir21 inh | Rce1 inhib | TMEM16A reconf | TMEM16A Ca cntr | Parental YFP cnt | ClC-1 rat inh
Cc1ccc(C)c(NC(=O)CN(C)C(=O)C2COc3ccccc3O2)c1 (configuration not stated) | · | i | · | · | · | · | · | · | · | ·
Cn1c(CNc2nc3ccccc3n2CCN2CCCCC2)nc2ccccc21 | 25* | i | i | i | 1.2 | · | i | i | -0.85 | -2
Cn1cc(CN2CCC(C(=O)Nc3ccc(Oc4ccccc4F)cc3)CC2)cn1 | i | i | i | i | -1.5 | i | · | · | · | ·
COc1ccc(C2=NOC(CNC(=S)N3CCOCC3)C2)cc1 (configuration not stated) | i | i | i | i | 0.98 | i | · | · | · | ·
CC(C(=O)O)c1ccc2c(c1)[nH]c1ccc(Cl)cc12 (configuration not stated) | 25* | i | i | i | 0.66 | i | i | i | -1 | -15
Cc1cc(C(=O)COc2ccccc2C(N)=O)c(C)n1CC1CCCO1 (configuration not stated) | 100* | i | i | i | 0.36 | i | 20%* | i | -0.81 | -33
O=S(=O)(Nc1ccc(Cl)cc1)c1ccc2c(c1)CCO2 | 25* | i | i | i | -2.9 | i | i | i | -0.93 | -8
Cc1ccc(C(=O)N(Cc2nc3ccccc3c(=O)[nH]2)C2CCCC2)cc1 | 100* | i | i | i | 0.83 | i | i | i | -1 | -12
Cc1ccc(-n2c(SCC(N)=O)nc3c(c2=O)C2(CCCC2)Cc2ccccc2-3)cc1 | 25* | i | i | i | -1.8 | i | 39%* | i | -1.3 | -4
CC(NC(=O)c1c(Cl)cnn1C)C1CCCO1 (configuration not stated) | i | i | i | i | 0.06 | i | · | · | · | ·
CC(OC(=O)Cn1c(C(F)(F)F)nc2ccccc21)C(=O)N1CCCc2ccccc21 (configuration not stated) | 100* | i | i | i | · | · | i | i | -1.3 | 0
CC(C)c1ccc(NC(=O)CSc2n[nH]c(=O)n2Cc2ccco2)cc1 | 25* | i | i | i | 1.5 | i | 20%* | i | -1 | -18
C=CCN(C(=O)c1csnn1)C(C(=O)NCc1ccc(F)cc1)c1ccccc1 (configuration not stated) | i | i | i | i | -0.19 | i | · | · | · | ·
CCn1c(SCC(=O)Nc2cc(C)on2)nnc1-c1ccccc1 | i | i | i | i | 0.35 | i | · | · | · | ·
Brc1ccc(CSc2nccn2-c2ccccc2)cc1 | i | i | i | i | -1.4 | i | · | · | · | ·
COc1ccccc1C(=O)NNC(=S)NC(=O)c1cccs1 | i | i | i | i | -0.02 | i | · | · | · | ·
OCC[C@@H]1C[C@H](O)[C@@H](O)[C@]2(CCc3ccccc3O2)O1 | 25* | i | i | i | -1.6 | i | i | i | -1.1 | -3
Cc1cc(Nc2ccccc2)nc(NCc2ccccc2)n1 | 100* | i | i | i | -11* | i | i | i | -1.1 | -24
Cc1cccc(NC(=O)c2ccc(C(=O)c3ccccc3)cc2)n1 | 100* | i | i | i | 0.64 | i | 47%* | i | -0.95 | -18
COc1cccc(NC(=O)CN(C)C(=O)c2cccc(S(=O)(=O)N3CCN(c4ccc(F)cc4)CC3)c2)c1 | 100* | i | i | i | -0.91 | i | i | i | -0.98 | -2
O=C(NCc1csc(-c2cccs2)n1)C1CCCCC1 | i | i | i | i | -0.39 | i | · | · | · | ·
CCN(C(=O)COC(=O)c1ccc([N+](=O)[O-])o1)c1cccc2ccccc12 | · | i | · | · | · | · | · | · | · | ·
COc1cc(CCCN2CCNC[C@H]2Cc2cccc3ccccc23)cc(OC)c1OC | · | i | · | · | · | · | · | · | · | ·
COc1ccc(SC[C@H](C)CN2CC[C@H](C(C)(C)C)CCC2=O)cc1 | · | i | · | · | · | · | · | · | · | ·
O=C(COC(=O)c1cc(=O)[nH]c2ccccc12)NC(=O)c1ccccc1 | i | i | i | i | 0.78 | i | · | · | · | ·
SMILES | ANO1 block | ANO1 activ | CHT allo act | CHT inh | Kir21 inh | Rce1 inhib | TMEM16A reconf | TMEM16A Ca cntr | Parental YFP cnt | ClC-1 rat inh
O=C(CC1Sc2ccccc2NC1=O)OCc1cc(=O)oc2cc(O)ccc12 (configuration not stated) | 25* | i | i | i | 0.38 | i | 32%* | i | -0.7 | -22
CSc1ncccc1C(=O)N1CCCC(C(=O)c2ccc3ccccc3c2)C1 (configuration not stated) | i | i | i | i | -0.03 | i | · | · | · | ·
CCOC(=O)c1c(-c2ccc(-c3ccccc3)cc2)csc1NC(=O)C1C2CCC(O2)C1C(=O)O (configuration not stated) | 100* | i | i | i | 0.68 | i | 70%* | i | -1.1 | -91
c1ccc(CCNc2ncnc3ccccc23)cc1 | 25* | i | i | i | 0.42 | i | i | i | -1 | -26
COCCN(CC1CCCN(C2Cc3ccccc3C2)C1)C(=O)CSC (configuration not stated) | i | i | i | i | 2.2 | i | · | · | · | ·
COc1cccc(NC(=O)Nc2nc(-c3ccc(OC)c(OC)c3)cs2)c1 | 25* | i | i | i | -1.5 | i | 20%* | i | -1.1 | -4
CC1CCN(c2ncnc3c2cnn3Cc2ccc(Cl)cc2)CC1 | i | i | i | i | · | · | i | i | -0.96 | -10
CC1CCN(C(=O)c2ccccc2SCC(=O)NCC2CCCCC2)CC1 | i | i | i | i | -1.3 | i | · | · | · | ·
